Data reported in PubChem BioAssay (EPA / NIEHS).
Active and inactive are the calls of the source. The calls were made as follows: active = hit-call score of the fitted dose curve at least 0.9, where 1 is the maximum; inactive = score below 0.9.

read-out: Phosphatase and tensin (PTEN), PTEN (gene 5728); assay: LTEA_HepaRG_PTEN: Life Technologies and Expression Analysis (LTEA) Assay for Phosphatase and tensin (PTEN) using HepaRG (AID 2283523); settings: mRNA level, 48 h; actives raise or lower the signal
In short: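 Expression of PTEN is quantified in the human liver line HepaRG following two days of dosing (top concentration 100 uM, half-log dilutions, 0.5% DMSO). Values derive from bidirectional curve fitting relative to DMSO controls.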

Compound | outcome | AC50
C=C(C)CN(CC)c1c([N+](=O)[O-])cc(C(F)(F)F)cc1[N+](=O)[O-] | inactive | 
N#Cc1c[nH]cc1-c1cccc2c1OC(F)(F)O2 | inactive | 
CCOc1nc(C(Cl)(Cl)Cl)ns1 |  | 1.25 µM (active)
CCN(CC)c1nc(C)cc(OP(=S)(OC)OC)n1 | inactive | 
O=C(Nc1ccccc1-c1ccc(Cl)cc1)c1cccnc1Cl | inactive | 
COC(=O)NS(=O)(=O)c1ccc(N)cc1 | inactive | 
CC(C)NC(=O)N1CC(=O)N(c2cc(Cl)cc(Cl)c2)C1=O | inactive | 
CC(C)Oc1cccc(NC(=O)c2ccccc2C(F)(F)F)c1 | inactive | 
O=C1C2CC=CCC2C(=O)N1SC(Cl)(Cl)Cl (configuration not stated) | inactive | 
OC(c1ccc(Cl)cc1)(c1ccc(Cl)cc1)C(Cl)(Cl)Cl |  | 78.4 µM (active)
COc1ccc(-c2ccccc2)cc1NNC(=O)OC(C)C | inactive | 
CCCC(=NOCC)C1=C(O)CC(CC(C)SCC)CC1=O (configuration not stated) | inactive | 
CC(C)=CC1C(C(=O)OCc2coc(Cc3ccccc3)c2)C1(C)C (configuration not stated) | inactive | 
CC1(C)C(C=C(Cl)Cl)C1C(=O)OC(C#N)c1cccc(Oc2ccccc2)c1 (configuration not stated) | inactive | 
CO/N=C(/C1=NOCCO1)c1ccccc1Oc1ncnc(Oc2ccccc2Cl)c1F | inactive | 
CNC(=O)N(C)c1nnc(C(C)(C)C)s1 | inactive | 
N#CN=C1SCCN1Cc1ccc(Cl)nc1 | inactive | 
CCCCOCN(C(=O)CCl)c1c(CC)cccc1CC | inactive | 

Compound | outcome | AC50
Nc1cnn(-c2ccccc2)c(=O)c1Cl | inactive | 
O=c1n(Cl)c(=O)n(Cl)c(=O)n1Cl | inactive | 
CNC(=O)Oc1cccc2ccccc12 | inactive | 
CC(C)N1C(=O)N(c2ccccc2)CSC1=NC(C)(C)C | inactive | 
CCSC(=O)N1CCCCCC1 | inactive | 
COP(=O)(OC)O/C(C)=C/C(=O)N(C)C | inactive | 
Nc1c(Cl)c(F)nc(OCC(=O)O)c1Cl | inactive | 
Cc1cc(C)nc(Nc2ccccc2)n1 | inactive | 
O=C(O)c1c(Cl)ccc2cc(Cl)cnc12 | inactive | 
N#Cc1c(Cl)cccc1Cl | inactive | 
CC1(C)C(C(=O)OC(C#N)c2cccc(Oc3ccccc3)c2)C1(C)C (configuration not stated) | inactive | 
COCC(C)N(C(=O)CCl)c1c(C)csc1C (configuration not stated) | inactive | 
Cc1c(COC(=O)[C@@H]2[C@H](/C=C(\Cl)C(F)(F)F)C2(C)C)cccc1-c1ccccc1 | inactive | 
CCCN(CC)CC1COC2(CCC(C(C)(C)C)CC2)O1 (configuration not stated) | inactive | 
COC(=O)c1c(C(F)F)nc(C(F)(F)F)c(C2=NCCS2)c1CC(C)C | inactive | 
CCCCC(O)(Cn1cncn1)c1ccc(Cl)cc1Cl (configuration not stated) | inactive | 
CC(C)N1C(=O)c2ccccc2NS1(=O)=O | inactive | 
CCOP(=S)(OCC)Oc1nc(Cl)n(C(C)C)n1 | inactive | 

read-out: solute carrier (SLC22A1), SLC22A1 (gene 6580); assay: LTEA_HepaRG_SLC22A1: Life Technologies and Expression Analysis (LTEA) Assay for solute carrier (SLC22A1) using HepaRG (AID 2283524); settings: mRNA level, 48 h; actives raise or lower the signal;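 as to AC50: differentiated human HepaRG liver cells in serum-free induction medium; TaqMan qRT-PCR normalized to ACTB GAPDH and POLR2A housekeeping genes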
In short: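 Transcript induction or suppression of SLC22A1 in human HepaRG cultures is scored after 48 h chemical treatment, with DMSO (0.5%) as baseline for bidirectional fitting. Concentrations span eight half-log points topping at 100 uM.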

Compound | outcome | AC50
C=C(C)CN(CC)c1c([N+](=O)[O-])cc(C(F)(F)F)cc1[N+](=O)[O-] | inactive | 
N#Cc1c[nH]cc1-c1cccc2c1OC(F)(F)O2 |  | 40.7 µM (active)
CCOc1nc(C(Cl)(Cl)Cl)ns1 |  | 1.34 µM (active)
CCN(CC)c1nc(C)cc(OP(=S)(OC)OC)n1 | inactive | 
O=C(Nc1ccccc1-c1ccc(Cl)cc1)c1cccnc1Cl | inactive | 
COC(=O)NS(=O)(=O)c1ccc(N)cc1 | inactive | 
CC(C)NC(=O)N1CC(=O)N(c2cc(Cl)cc(Cl)c2)C1=O |  | 21.3 µM (active)
CC(C)Oc1cccc(NC(=O)c2ccccc2C(F)(F)F)c1 | inactive | 
O=C1C2CC=CCC2C(=O)N1SC(Cl)(Cl)Cl (configuration not stated) | inactive | 
OC(c1ccc(Cl)cc1)(c1ccc(Cl)cc1)C(Cl)(Cl)Cl |  | 81.9 µM (active)
COc1ccc(-c2ccccc2)cc1NNC(=O)OC(C)C | inactive | 
CCCC(=NOCC)C1=C(O)CC(CC(C)SCC)CC1=O (configuration not stated) | inactive | 
CC(C)=CC1C(C(=O)OCc2coc(Cc3ccccc3)c2)C1(C)C (configuration not stated) | inactive | 
CC1(C)C(C=C(Cl)Cl)C1C(=O)OC(C#N)c1cccc(Oc2ccccc2)c1 (configuration not stated) | inactive | 
CO/N=C(/C1=NOCCO1)c1ccccc1Oc1ncnc(Oc2ccccc2Cl)c1F |  | 24.8 µM (active)
CNC(=O)N(C)c1nnc(C(C)(C)C)s1 | inactive | 
N#CN=C1SCCN1Cc1ccc(Cl)nc1 | inactive | 
CCCCOCN(C(=O)CCl)c1c(CC)cccc1CC | inactive | 

Compound | outcome | AC50
Nc1cnn(-c2ccccc2)c(=O)c1Cl | inactive | 
O=c1n(Cl)c(=O)n(Cl)c(=O)n1Cl | inactive | 
CNC(=O)Oc1cccc2ccccc12 | inactive | 
CC(C)N1C(=O)N(c2ccccc2)CSC1=NC(C)(C)C |  | 81.4 µM (active)
CCSC(=O)N1CCCCCC1 | inactive | 
COP(=O)(OC)O/C(C)=C/C(=O)N(C)C | inactive | 
Nc1c(Cl)c(F)nc(OCC(=O)O)c1Cl | inactive | 
Cc1cc(C)nc(Nc2ccccc2)n1 |  | 9.92 µM (active)
O=C(O)c1c(Cl)ccc2cc(Cl)cnc12 | inactive | 
N#Cc1c(Cl)cccc1Cl | inactive | 
CC1(C)C(C(=O)OC(C#N)c2cccc(Oc3ccccc3)c2)C1(C)C (configuration not stated) | inactive | 
COCC(C)N(C(=O)CCl)c1c(C)csc1C (configuration not stated) |  | 73.3 µM (active)
Cc1c(COC(=O)[C@@H]2[C@H](/C=C(\Cl)C(F)(F)F)C2(C)C)cccc1-c1ccccc1 | inactive | 
CCCN(CC)CC1COC2(CCC(C(C)(C)C)CC2)O1 (configuration not stated) | inactive | 
COC(=O)c1c(C(F)F)nc(C(F)(F)F)c(C2=NCCS2)c1CC(C)C | inactive | 
CCCCC(O)(Cn1cncn1)c1ccc(Cl)cc1Cl (configuration not stated) |  | 73.6 µM (active)
CC(C)N1C(=O)c2ccccc2NS1(=O)=O | inactive | 
CCOP(=S)(OCC)Oc1nc(Cl)n(C(C)C)n1 |  | 12.2 µM (active)
